# Data: the supplement of paper PMC12632987
# T1: USP38, Q8NB14
# T1 chain: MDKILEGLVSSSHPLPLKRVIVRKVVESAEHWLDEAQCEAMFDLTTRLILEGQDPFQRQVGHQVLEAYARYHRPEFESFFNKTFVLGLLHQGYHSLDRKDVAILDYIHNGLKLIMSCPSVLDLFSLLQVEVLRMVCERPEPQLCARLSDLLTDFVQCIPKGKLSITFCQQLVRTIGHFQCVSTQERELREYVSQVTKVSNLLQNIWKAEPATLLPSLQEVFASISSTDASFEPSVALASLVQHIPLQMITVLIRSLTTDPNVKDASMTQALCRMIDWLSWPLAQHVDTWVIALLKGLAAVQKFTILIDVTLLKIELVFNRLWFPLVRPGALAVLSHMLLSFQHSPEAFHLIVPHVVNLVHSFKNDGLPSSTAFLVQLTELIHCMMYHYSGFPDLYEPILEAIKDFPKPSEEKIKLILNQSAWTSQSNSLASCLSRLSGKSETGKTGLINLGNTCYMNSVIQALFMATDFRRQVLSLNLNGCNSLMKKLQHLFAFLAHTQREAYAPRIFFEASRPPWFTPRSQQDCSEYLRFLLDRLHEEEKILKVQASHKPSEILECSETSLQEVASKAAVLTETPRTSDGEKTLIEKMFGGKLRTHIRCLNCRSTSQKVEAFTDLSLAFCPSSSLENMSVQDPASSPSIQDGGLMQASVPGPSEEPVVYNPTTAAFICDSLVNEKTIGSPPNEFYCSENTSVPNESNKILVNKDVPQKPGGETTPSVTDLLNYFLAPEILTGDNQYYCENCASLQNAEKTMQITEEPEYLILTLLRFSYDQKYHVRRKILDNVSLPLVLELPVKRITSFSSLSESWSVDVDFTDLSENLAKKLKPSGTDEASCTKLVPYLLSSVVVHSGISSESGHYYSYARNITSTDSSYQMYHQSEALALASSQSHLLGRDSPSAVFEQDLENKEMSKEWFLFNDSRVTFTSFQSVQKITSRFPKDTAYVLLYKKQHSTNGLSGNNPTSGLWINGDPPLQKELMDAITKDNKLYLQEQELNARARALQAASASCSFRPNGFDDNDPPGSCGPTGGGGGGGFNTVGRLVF
# Target: T1, USP38, Q8NB14
# Assay: median log2 fold change of GCK-ALFA target abundance (FLAG IP / Myc IP barcode read proportion) (log2 ratio); each designed protein is fused to an ALFA-tag nanobody in HEK293 cells to bring the named protein to FLAG-tagged glucokinase (GCK); Myc marks an untargeted standard; higher = target protein stabilised (more abundant)
# Conditions: target protein: 3xFLAG-MCP-GCK-ALFA reporter; HEK293 landing pad (RPLP)
# Procedure, shortened: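 An ALFA-nanobody-fused binder library was recombined into HEK293 landing-pad cells and induced with 2 μg mL^−1 doxycycline. Cells were transfected with a plasmid expressing a FLAG-tagged target and a Myc-tagged standard. After 48 h, lysates underwent anti-FLAG and anti-Myc immunoprecipitation, and circular RNA barcodes were reverse transcribed, amplified and sequenced. Target abundance is the per-binder median log2 ratio of FLAG to Myc barcode read proportions. Barcodes needed ≥10^−7 proportion in both replicates, binders ≥3 barcodes per replicate, and a 10^−6 pseudocount was added; the two replicates were pooled.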
binder,measurement,value
usp_38_diff_out_2_113_472 (protein) DPEEKKKEAELYKDIITEGADQLLELAKKGKLTPDRTAVMTAGIVHAAEVAYELDPSVKPTIEEVIKKLEEVYELVKDKNPEVAKIIEEAIKKLKEILKK,median log2 fold change,0.269
usp_38_diff_out_2_113_474 (protein) DPEERRKEAELYRDIILEGAEQLLRLAKAGRLTPDRTKVMLGGIVHAAEEAYELDPSVKPTIEEVIKKLEEVYELVKDKNPEVAAEIKEAIEKLKEILKK,median log2 fold change,-0.0131
usp_38_diff_out_2_113_475 (protein) DPEVREEIREAALSNLLSSLEELLKIAKENRRSEETMRMMVRGVIEAALELIRELNLPEEDVKKILELLEEVRKALAEKNPELAKLAQEGIEELRKAAEE,median log2 fold change,0.205
usp_38_diff_out_2_141_476 (protein) SEADELFREAFEREARAVAEEARKLIPKRLAIAERLAARGDLASLEERRTRVRAQAGAFRAMAEELEEMGGRPEVIELLRATAAELEEAAARIEELIAKL,median log2 fold change,-0.698
usp_38_diff_out_2_35_489 (protein) SEEEEEFRREARERLDKLADEVNDTTRETLEALAEADAPLEEIERVLEESDKAFKAIAEAYRLIREGASREEIEEALKKAEEKVKEFKKYAEEVLKRLKE,median log2 fold change,0.192
usp_38_diff_out_2_35_490 (protein) MEEEEAFRKKVKEELDKMQDEAHEATTETLELLAEADAPLERFDELMRKYDEFMEAAAKTYKLIEEGASKEEIEKALKEAREKYKEFMEFAEKLKKEVAA,median log2 fold change,0.00989
usp_38_diff_out_2_35_491 (protein) AAAEAARREEIRRRIDEMVDEANELTAETLEKLAEADAPDEKFEELFEAYDELMRLLARTYRLIREGAPLEEIERALEEAERKLEEFKKLAEELKKEAEE,median log2 fold change,0.305
usp_38_diff_out_2_35_492 (protein) SEEEEKAREEARKEIDELTDELNKTTSETLEALAEADAPLEKFDELMAKYSEAARALAATYKLIQEGAPLEEIEKALKEAKEAVEAFKKFAEELLKEAKA,median log2 fold change,0.112
usp_38_diff_out_2_35_493 (protein) SMEERREREERLKEIGARIDEAHELTREALELLAEIDAPQERFDRLFATYDAAMRALTAEARAVREGAPQEEIDRLRAEAEAALAELKALLAEARKLAAE,median log2 fold change,-0.077
usp_38_diff_out_2_35_494 (protein) SSAERAAREALLAEIDAKIDEAVALTREALELLAEINAPEEEFDELFKTYDAAMTALTTAARLVREGAPQEEIEKAKAKAEAALAKLKALLEEAKKRAKE,median log2 fold change,-0.0997
usp_38_diff_out_2_61_507 (protein) SAELQAQAERIEALLAQAEALIAELEAQLDTADEATLRALLAEAQAVLDEAIDLLVELYLRAHEAGDEEALAQADALWDRLGAVAARLRRAREALTDRLS,median log2 fold change,-0.299
usp_38_diff_out_2_61_508 (protein) SEELEEKLEEVRRLLEEARRLIEELRRRLDTADEATLRALLREAESVLNEAIDLLIEVYNEAHELGDEETLEKADELWDELGRVAAELRRAREEFTDRVR,median log2 fold change,-0.394
usp_38_diff_out_2_61_509 (protein) SEELKKKAEEIEKLLREARELIAEARAGLDTRDPAELRALLREAERVLDEAIDLLVEFYEEAVEAGDEEALKKADELWDELGRAAKELRELRERLTERVR,median log2 fold change,0.28
usp_38_diff_out_2_61_510 (protein) NKELEKMIKEIEAKIKEAKALVDELEAGLDTLDEETLEALLAEARAVLDEAIDLLVKAYELAHELDDKEALERLDKLWDELGEVAARLREARERFTRRRR,median log2 fold change,0.4
usp_38_diff_out_2_61_511 (protein) NKELEEQIKEIKKLIEEAKKLVEELEALLDTADEATLEKLLEEAEKVLNKAIDLLVQAFEQAHEAGDEEALKQLDELWDELGKVAARLREARERLTRRRR,median log2 fold change,0.412
usp_38_diff_out_2_61_512 (protein) SEELEEKAKKIKELIEEAKKLVEEIEKELDTADLAELEKKLKEAEEVINKAIDELEELYKKAVLLGDEEAIKKANELWDELGEVAARYNEVRRRLTERKL,median log2 fold change,0.151
